# Compound activity from PubChem.
# Only some compounds are listed: those with a hit (about 9% of all), similar ones and a draw of the others.
# HPGD block: inhibitors of human 15-hydroxyprostaglandin dehydrogenase (HPGD) | Potency, µM, without a hit: at the top dose activity change, negative = inhibition, usual class: inhibitors | 150,000 tested, 4.3% active | P15428 | purified HPGD, NADH fluorescence kinetic, PGE2 substrate | AID 894; active = well fitted inhibition curve with a large enough effect, not every such curve was filed as active; inconclusive = small, poorly fitted or top-dose-only effect, or another doubt; inactive = no such curve, though single readings can be large or run the other way
# Target sequence (P15428 whole entry, looked up): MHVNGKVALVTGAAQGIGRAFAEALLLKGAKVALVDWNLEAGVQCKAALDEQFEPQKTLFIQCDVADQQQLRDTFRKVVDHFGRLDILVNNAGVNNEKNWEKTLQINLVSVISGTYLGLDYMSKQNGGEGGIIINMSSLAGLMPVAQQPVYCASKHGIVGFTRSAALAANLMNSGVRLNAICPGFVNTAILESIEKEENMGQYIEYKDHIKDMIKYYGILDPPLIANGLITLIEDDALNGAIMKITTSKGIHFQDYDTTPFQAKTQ
#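 NADH formation kinetics: reaction with 30 uM PGE2 and 1 mM NAD+ (final), 20 nM enzyme, Tris-HCl pH 8 with Tween 20, after 15 min compound preincubation at room temperature. Fluorescence change, last versus first of five reads.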
# LMNA splice mod: modulators of lamin A splicing; Potency, µM (titrated, usually from 46.1 µM), for inactives: at the highest dose ratio change, negative = inhibition, actives largely listed as inhibitors; AID 1487; 200,000 tested, 0.01% active; HeLa LMNA splicing GFP/RFP minigene ratio, 48 h; active = well fitted inhibition curve with a large enough effect in the signal ratio, with a control signal flat, not every such curve was filed as active; inconclusive = small, poorly fitted or top-dose-only effect, or effect the other way, or a change in a side signal; the % refers to the signal ratio
#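 S3 HeLa stable clones carrying a lamin A-EGFP splicing minigene plus DsRed2 were seeded at 600 cells/well in Opti-MEM with 2% FBS, pin-dosed and incubated 48 h at 37°C. Acumen cytometry (488 nm) gave the GFP/RFP total-intensity ratio.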
# ALDH1A1 inh: inhibitors of human aldehyde dehydrogenase 1A1 | P00352 | Purified ALDH1A1, NADH fluorescence, propionaldehyde substrate | Potency, µM (doses to about 75.3 µM), inactives show at the top dose activity, negative = inhibition, hits mostly inhibitors | 220,000 tested, 7.3% active; active = well fitted inhibition curve with a large enough effect, not every such curve was filed as active; inconclusive = small, poorly fitted or top-dose-only effect, or another doubt; inactive = no such curve, though single readings can be large or run the other way;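 also: plate controls were no enzyme wells and a reference inhibitor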
# IMPase Li inh: membrane-permeable IMPase blocker, potentiated with lithium; CHO-M1 cells, IP1 TR-FRET (IP-One), carbachol + lithium; 210,000 tested, 0.35% active; Potency, µM (doses to about 59.4 µM), inactives show at the highest dose activity, negative = IMPase inhibition, hits mostly inhibitors;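 also: IP1 builds up when IMPase is blocked and the TR-FRET signal falls; plate controls were basal vehicle for no effect and high inhibitor control for full effect; nearly all actives have a fitted effect of over 50% in size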
#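 Test compounds were applied to CHO-M1 cells previously cultured for 16–30 h at 2000 per well. A small lithium amount accompanied them; after 30 min at 37C, IP1 was quantified by TR-FRET.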
# Luc counter: Kinase-Glo luciferase inhibition (counter-screen) | Q27757 | Kinase-Glo luciferase, ATP luminescence, 8 min | Potency, µM (doses to about 38.3 µM), inactives show at the highest dose activity change, negative = inhibition, most hits filed as inhibitors | 200,000 tested, 0.28% active | AID 1379; also: nearly all actives have a fitted effect of over 60% in size
#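 Inhibition of Kinase-Glo luciferase light generation was assessed at 10 uM ATP in pH 7.2 imidazole buffer, with luminescence measured after eight minutes at ambient temperature.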
# * hit, by the source's call; ? = inconclusive; · = not tested or not shown; [ ] = dose if it differs, or a comment. Unless noted, calls follow the shape of the dose curve; as a rule, active = well fitted curve in the direction sought with a large enough effect; inconclusive = small, poorly fitted or top-dose-only effect, or another doubt; inactive = no such curve, though single readings can be large; an effect the other way counts as inactive or inconclusive. Unless noted, % is scaled to controls: 0 for no effect and ±100 for the full control effect; potency is read from the fitted curve at half-maximal effect.
SMILES,HPGD block,LMNA splice mod,ALDH1A1 inh,IMPase Li inh,Luc counter
O=C(CSc1ncnc2nc[nH]c12)Nc1ccccc1C(F)(F)F,8.9µM*,4%,0%,5%[38.3 µM],7%
COc1ccc(-c2nnc3n(CCc4ccccc4)c(=O)c4ccccc4n23)cc1OC,·,-17%,1.8µM*,·,·
COC(=O)c1ccc(NC(=O)C2C3C=CC(O3)C2C(=O)O)cc1 (stereo not drawn),-18%,-8%,4.5µM*,23%[38.3 µM],-1%
COC(=O)/C=C/c1sc2nc(C)cc(C)c2c1N=CN(C)C,·,·,12%,3%,1%
Cc1ccc(OCC(=O)Nc2ccccc2C(=O)OCc2cc(=O)n3ccsc3n2)cc1,·,-9%[46 µM],·,·,·
O=C(NCc1ccccc1)C1=C[C@H](c2ccc(C(F)(F)F)cc2)C[C@H](OCc2ccc(CO)cc2)O1,·,·,-7%,2%,·
c1cncc(-c2nnc(-c3cccnc3)nn2)c1,8.9µM*,?,11µM*,-3%[38.3 µM],-10%
COc1ccc(C2CC(=O)c3c(C)nc(N4CCN(Cc5ccccc5)CC4)nc3C2)cc1OC (stereo not drawn),-16%,?,25µM*,5%[38.3 µM],-2%
CC(C)NC(=O)c1ccc2c(c1)nnn2C,-4%,-1%,1%,18%[38.3 µM],-3%
O=C(COCc1cc(-c2cccs2)on1)Nc1ccc(OC(F)(F)F)cc1,·,10%[46 µM],·,·,·
COc1c(S(=O)(=O)n2nc(C)cc2C)ccc(Cl)c1Cl,22µM*,?,28µM*,4%[38.3 µM],-1%
Cc1cc(C(=O)CN2C(=O)C(=O)N(CC(C)C)C2=O)c(C)n1-c1ccccc1F,·,·,?,-8%,-2%
Oc1c(Cl)cc(C(c2cc(Cl)c(O)c(Cl)c2)C(c2cc(Cl)c(O)c(Cl)c2)c2cc(Cl)c(O)c(Cl)c2)cc1Cl,-10%,·,11%[13.5 µM],-4%,-1%[7.66 µM]
O=C(CNc1cc(S(=O)(=O)N2CCOCC2)ccc1N1CCCC1)N1CCc2ccccc21,·,·,25µM*,11%,-3%
COc1ccc(C)cc1-n1nnnc1SCC(=O)c1ccc2c(c1)OCCO2,-13%,?,11µM*,10%[38.3 µM],-3%
CC(=O)c1ccc(NC(=O)CCSCCC(=O)Nc2ccc(C(C)=O)cc2)cc1,-10%,27%,40µM*,16%[38.3 µM],2%
Cc1ccc(C)c2[nH]c(=O)c(CN(Cc3ccco3)C(=S)NCC3CCCO3)cc12 (stereo not drawn),·,-10%[46 µM],20µM*,23%,-3%
CCOC(=O)C1(C)C=C(Nc2ccc(O)cc2)C(=O)N1c1ccc(O)cc1 (stereo not drawn),-6%,?,3.5µM*,10%,2%
CC(=O)c1ccc(N2CCN(C(=O)c3ccc(Br)cc3)CC2)c(F)c1,28µM*,-3%,10µM*,?,4%
N#CCCN(C(=O)COc1ccc(C#N)cc1)c1ccc(F)cc1,·,-8%[46 µM],5%,-1%,0%
O=C(CN1CCN(c2ccc(O)cc2)CC1)Nc1cc([N+](=O)[O-])ccc1Cl,-8%,-23%,11µM*,3%,1%
COc1cccc(CC2CC(=O)N(c3ccc4c(C)cc(=O)oc4c3)C2=O)c1 (stereo not drawn),·,?,1.4µM*,-12%,1%
COc1ccc(-c2nnc(SCc3ccccc3F)o2)cc1,-10%,-11%,-14%,31%[38.3 µM],-1%
CSc1nsc(/C=C/Nc2ccc(C(=O)O)cc2)c1C#N,·,17%[9.22 µM],10µM*,-11%,-4%
CCOC(=O)C1(CCCc2ccccc2)CCN(C(=O)CCCn2cncn2)CC1,·,9%[46 µM],?,18%,-2%
SMILES,HPGD block,LMNA splice mod,ALDH1A1 inh,IMPase Li inh,Luc counter
CCN=C1NN=C(c2ccc(C)cc2)CS1,28µM*,10%,25µM*,-17%[38.3 µM],-14%
O=C1CN(C(=S)NC(=O)c2ccc(-c3ccccc3)cc2)CCN1,·,-20%[46 µM],-3%,4%,0%
O=[N+]([O-])C(=C1SCCS1)C(=C(Cl)Cl)N1CCCCC1,·,·,?,19%,3%
CCCc1nn2c(=O)cc(COC(=O)c3ccc(NC(=O)CCc4ccccc4)cc3)nc2s1,·,-6%[46 µM],·,·,·
S=c1[nH]nc(-c2ccccn2)n1/N=C/c1cccs1,-19%,-4%,2%,-5%,-1%
Cc1ccc(C)c(NC(=O)Cn2cc(S(=O)(=O)NC(C)C)c(S(=O)(=O)NC(C)C)c2)c1,·,5%[46 µM],·,·,·
CC(=O)Nc1ccc(NC(=O)CSc2nnc(-c3ccco3)n2Cc2ccco2)cc1,-10%,-9%,20µM*,-3%[38.3 µM],3%
CCOC(=O)c1cnc(-n2nc(C)cc2C)nc1NC1CCCCC1,·,?,25µM*,·,·
O=C1CC(c2ccco2)CC(O)=C1C=Nc1cc(Cl)ccc1O (stereo not drawn),8.9µM*,?,?,-4%[38.3 µM],-6%
C[C@H]1[C@H](O)[C@@H](C)C=CC=CC=CC=CC=CC=CC=C[C@H](O[C@@H]2O[C@@H](C)[C@H](O)[C@@H](N)[C@@H]2O)C[C@@H]2O[C@](O)(C[C@@H](O)C[C@@H](O)[C@@H](O)CC[C@@H](O)C[C@@H](O)CC(=O)O[C@H]1C)C[C@H](O)[C@H]2C(=O)O,-2%,·,-18%[13.5 µM],-11%,-19%[7.66 µM]
CC(=O)c1ccc(N2CCN(C(=O)Nc3cn(CC(C)C)c(=O)c4ccccc34)CC2)cc1,·,-1%[46 µM],·,·,·
CCC1(c2ccc(Cl)cc2)NC(=S)N(c2ccccc2)N1 (stereo not drawn),-17%,-6%,13µM*,7%,-1%
COc1ccc(OC)c(S(=O)(=O)Nc2ccc(O)c(Sc3ncn[nH]3)c2)c1,22µM*,?,7%,5%[38.3 µM],-1%
CCCn1nnc(NC(=O)/C=C/c2cc(Br)ccc2OC)n1,·,?,-5%,-8%,6%
CCC(C(=O)Nc1cc(C)nn1-c1nc(C)cc(C)n1)c1ccccc1 (stereo not drawn),-15%,1%,?,13%[38.3 µM],2%
CCS(=O)(=O)n1nc(-c2ccccc2)nc1NCc1ccco1,5%,-5%,-13%,-1%,0%
CCOC(=O)N1CCC(NC(=O)c2ccc3c(=O)n4c(nc3c2)CCCC4)CC1,-6%,9%,2µM*,-3%[38.3 µM],-1%
O=C(COC(=O)c1cc([N+](=O)[O-])ccc1NCCO)NCc1cccs1,·,8%[46 µM],?,12%,3%
CC(C)Cn1cnc2c(c1=O)c1nc3ccccc3nc1n2Cc1ccc2c(c1)OCO2,-18%,5%,0.79µM*,21%[38.3 µM],-2%
O=C(c1ccc(NS(=O)(=O)c2cccc3cccnc23)cc1)N1CCCCC1,·,-3%[46 µM],?,-5%,3%
C/C(=N/OC(=O)C1CC1)c1cc(-c2ccc(Cl)cc2)no1,·,·,10%,9%,4%
CCn1c(SCC(=O)N2CCOCC2)nc(O)cc1=O,-28%,-6%,6%,-4%[38.3 µM],1%
O=C(CNC1CCCCC1)N1CCc2ccccc2C1,-11%,-10%,11µM*,52%[38.3 µM],-3%
